From PubChem BioAssay (Tox21) come the findings set out here.

The nature of assay [1]: A CellTox Green Cytotoxicity Assay to monitor cytotoxicity in HepG2 cells - 8 hour (AID 1224890). Note: nearly all actives have a fitted effect of over 45% in size. In outline:
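Nonlytic assay: viable cells exclude the dye, so fluorescence scales with cell death. HepG2 at 600 cells/well, compounds added after 5 h, signal read across 40 h.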

The nature of assay [2]: qHTS assay to identify small molecule antagonists of the estrogen receptor alpha (ER-alpha) signaling pathway using the BG1 cell line in the presence of 0.1 nM 17-beta-estradiol - cell viability counter screen (AID 1259241). Note: nearly all actives have a fitted effect of over 40% in size. Summed up: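 VM7Luc4E2, 4,000 cells/well, phenol red-free medium + 10% charcoal-stripped FBS; 24 hr plating; cpd + 0.1 nM E2 final, 22 hr 37C/5% CO2; CellTiter-Fluor 30 min, fluorescence.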
Background: qHTS replaces the single test concentration by a dilution series.

Assay [3] can be described thus: qHTS assay to identify small molecule antagonists of the androgen receptor (AR) signaling pathway using the MDA cell line in the presence of 0.5 nM R1881 - cell viability counter screen (AID 1259242). Note: nearly all actives have a fitted effect of over 45% in size. In outline: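 R1881 at 0.5 nM final stimulated MDA-kb2 cells during 16 hr compound treatment at 37C. Cytotoxicity read: CellTiter-Fluor fluorescence after 30 min.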

Assay [4] addresses Estrogen receptor (Homo sapiens) (UniProt P03372). The assay can be described thus: qHTS assay to identify small molecule antagonists of the estrogen receptor alpha (ER-alpha) signaling pathway using the BG1 cell line in the presence of 0.1 nM 17-beta-estradiol (AID 1259244). Note: nearly all actives have a fitted effect of over 50% in size. In outline: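 VM7Luc4E2; 4xERE-luciferase; 0.1 nM E2 final; 22 h co-incubation, 37C; ONE-Glo luminescence after 30 min at room temperature.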

Assay [5] is described as follows: qHTS assay to identify small molecule phospholipidosis (PLD) inducers (AID 1259344; active = well fitted curve in the direction sought with a large enough effect; an effect the other way counts as inactive or inconclusive). Summed up: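 HepG2 cells, 900/well, treated with compound plus LipidTOX Red for 24 h at 37 C; amiodarone positive and DMSO negative controls. Fixed with paraformaldehyde/Hoechst, then high-content imaging scored LipidTOX pit count and integrated intensity per well and per cell.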

Assay [6] in a line: qHTS assay to identify small molecule HDAC inhibitors (AID 1259364). For activity change, negative = inhibition: top concentration of the series differs between compounds. Note: potency is the fitted concentration of half-maximal effect.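 Note: wild-type HCT-116 cells with endogenous class I/II HDAC activity; nearly all actives have a fitted effect of over 45% in size.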 In outline:
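Relative class I and II HDAC activity is taken from the luminogenic signal in HCT-116 cells, with compound exposure 2 hr and reagent development 30 min at room temperature.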

A short description of assay [7]: qHTS assay to identify small molecule HDAC inhibitors - cell viability counter screen (AID 1259365). Note: series mostly up to about 92 µM; nearly all actives have a fitted effect of over 50% in size. Summed up: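 Luminescence from CellTiter-Glo, developed 30min at room temperature, reports viability of wild-type HCT-116 cells treated 2hr with compounds at 37 C and 5% CO2 after overnight plating.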
Assay [8] can be described thus: qHTS assay to identify small molecule agonists of the sonic hedgehog signaling (Shh) pathway - cell viability counter screen (AID 1259366). Note: nearly all actives have a fitted effect of over 50% in size. In outline:
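Cytotoxicity counter screen run in the same wells as the Shh reporter assay. NIH/3T3 cells carrying a Gli1 response element–driven luciferase were treated with DMSO-dissolved compounds for 24hr, and live-cell protease activity was measured with CellTiter-Fluor.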

Assay [9] can be described thus: qHTS assay to identify small molecule antagonists of the sonic hedgehog signaling (Shh) pathway - cell viability counter screen (AID 1259367). Note: nearly all actives have a fitted effect of over 55% in size. In outline:
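NIH/3T3-derived Gli1-Luc reporter cells, 2,000/well, plated 4 hr before compound addition, then stimulated with conditioned medium for 24 hr at 37C. Viability measured in the same wells by CellTiter-Fluor fluorescence, reagent added at 23 hr for 1 hr.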

The structures appear in SMILES notation. Several values for one entry are separate records, joined by “and”; a condition that tells them apart may be missing. Equal values may be shown once. Values without a mark were called inactive. Results filed as inconclusive are left out. Activity calls are given as the source filed them. Unless noted, calls come from the whole dose curve; as a rule, active = well fitted curve in the direction sought with a large enough effect in the repeat runs; inconclusive = weak or mixed curves; inactive = no such curve, though single readings can be large; an effect the other way counts as inactive or inconclusive.
% is set by controls: 0 for no effect and ±100 for the full control effect.

Estrogen receptor (Homo sapiens), sequence (P03372 whole entry, looked up): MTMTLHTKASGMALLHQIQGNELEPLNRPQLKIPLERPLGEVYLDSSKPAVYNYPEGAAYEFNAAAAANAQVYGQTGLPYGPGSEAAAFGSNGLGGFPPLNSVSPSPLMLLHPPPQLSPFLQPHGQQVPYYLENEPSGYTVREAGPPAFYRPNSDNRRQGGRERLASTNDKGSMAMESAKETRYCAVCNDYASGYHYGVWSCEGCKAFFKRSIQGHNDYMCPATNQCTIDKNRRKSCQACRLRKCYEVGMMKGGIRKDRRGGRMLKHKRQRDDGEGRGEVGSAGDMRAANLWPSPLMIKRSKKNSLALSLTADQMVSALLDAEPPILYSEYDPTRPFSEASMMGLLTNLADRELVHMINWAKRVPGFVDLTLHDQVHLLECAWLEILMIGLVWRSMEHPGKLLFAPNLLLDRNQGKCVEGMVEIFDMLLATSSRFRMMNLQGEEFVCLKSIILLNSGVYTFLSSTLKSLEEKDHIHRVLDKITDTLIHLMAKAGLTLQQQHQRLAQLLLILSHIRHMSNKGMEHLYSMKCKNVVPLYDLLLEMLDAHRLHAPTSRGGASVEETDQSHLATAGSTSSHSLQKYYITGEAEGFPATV

With `CCCOc1ccccc1-c1nc2n[nH]nc2c(=O)[nH]1`, the Potency entry in [1], in assay [5], in assay [6] and in [8] was “inactive” in each case. The result in [2], in [3], in assay [4], in assay [7] and in assay [9] was inactive.

Regarding `CCCCCOC(=O)Nc1nc(=O)n([C@@H]2O[C@H](C)[C@@H](O)[C@H]2O)cc1F`, the Potency entry in assay [1], in [5], in assay [6] and in [8] was “inactive” each time. Also, the outcome in [2], in [3], in assay [4] and in assay [7] was inactive.

On to `CCN(CC)C(=O)c1ccc(O)c(OC)c1`, for which the Potency result in [1], in assay [5], in [6] and in assay [8] was “inactive” each time. For the same compound, the outcome in assay [2], in [3], in assay [4], in assay [7] and in assay [9] was inactive.

In the case of `COc1cc(O)cc(O)c1`, the Potency entry in assay [1], in assay [5], in assay [6] and in [8] was “inactive” each time. The outcome in assay [2], in assay [3], in [4], in assay [7] and in [9] was inactive.

For `Cc1cc(C)cc(OCC2CNC(=O)O2)c1` (stereo not given), the Potency result in assay [1], in assay [5], in assay [6] and in [8] was “inactive” each time. Besides, the result in assay [2], in [3], in assay [4], in assay [7] and in [9] was inactive.

Regarding `CNC(=O)c1c(I)c(NC(=O)CCCCC(=O)Nc2c(I)c(C(=O)O)c(I)c(C(=O)NC)c2I)c(I)c(C(=O)O)c1I`, the Potency entry in assay [1], in assay [6] and in assay [8] was “inactive” throughout. In addition, the result in [2], in assay [3], in assay [4] and in [7] was inactive.

As for `CC/C=C\CCCCO`, the Potency result in assay [1], in assay [6] and in assay [8] was “inactive” throughout. Besides, the outcome in [2], in assay [3], in [4] and in assay [7] was inactive.

Consider `Cc1nccn1CC1CCc2c(c3ccccc3n2C)C1=O` (stereo not given), for which the Potency entry in assay [1], in [6] and in assay [8] was “inactive” each time. In addition, the outcome in assay [2], in [3], in assay [4], in [7] and in assay [9] was inactive. Also, in assay [5], the PLD induction was -0.746% [at 7.66 µM] and -2.67% [at 3.15 µM].

`O=C1C(CCS(=O)c2ccccc2)C(=O)N(c2ccccc2)N1c1ccccc1` (stereo not given): the Potency result in assay [1], in [5], in assay [6] and in assay [8] was “inactive” each time. Besides, the result in assay [2], in assay [3], in assay [4], in [7] and in [9] was inactive.

`COc1ccc(N=[N+]([O-])c2ccc(OC)cc2)cc1`: the Potency result in [1] is “inactive”. The result in [2], in [3], in assay [4] and in assay [7] was inactive. In [6], the Potency was 1.08 µM (active).

Take `COc1ccc2cc(C=O)ccc2c1`: the Potency result in [1], in assay [6] and in assay [8] was “inactive” in each case. For the same compound, the result in [2], in assay [3], in [4] and in assay [7] was inactive.

Regarding `Fc1ccccc1-c1ccccc1`, the Potency entry in assay [1], in [6] and in assay [8] was “inactive” in each case. The result in assay [2], in [3], in assay [4] and in [7] was inactive.

As to `CCCCCC[C@@H](CCC)C(=O)O`, the Potency entry in [1], in assay [5], in [6] and in assay [8] was “inactive” throughout. For the same compound, the outcome in assay [2], in assay [3], in [4] and in [7] was inactive.

For the compound `CCC(C)(C)C1CCC(OC)CC1` (stereo not given), the Potency entry in assay [1], in assay [6] and in assay [8] was “inactive” each time. In addition, the result in assay [2], in assay [3], in [4] and in assay [7] was inactive.

Consider `CN(C)CCOC(c1ccc(Cl)cc1)c1ccccn1` (stereo not given), for which the Potency entry in assay [1], in assay [5], in [6] and in assay [8] was “inactive” each time. Besides, the result in assay [2], in assay [3], in [4], in assay [7] and in assay [9] was inactive.

Consider `CCC(C(=O)NC(N)=O)c1ccccc1` (stereo not given), for which the Potency result in assay [1], in assay [5], in assay [6] and in [8] was “inactive” throughout. The result in [2], in [3], in assay [4], in assay [7] and in [9] was inactive.

For the compound `CCn1cc(C(=O)O)c(=O)c2cc(F)c(N3CCN(C)CC3)cc21`, the cytotoxicity increase in assay [1] was -10.7% [at 15.8 µM]. Moreover, the activity change, negative = cytotoxicity in assay [2] is 1.73% [at 19 µM]; in assay [7] it was 2.46% [at 19 µM]. Also, the values for the viability change, negative = cytotoxic in assay [3], in [8] and in assay [9] were 1.22% [at 19 µM], 6.14% [at 19 µM] and 3.37% [at 19 µM], respectively. Besides, the activity change, negative = inhibition in assay [4] is 6.79% [at 19 µM]; in assay [6], -0.624% [at 19 µM]. The Potency result in [5] is “inactive”.

Consider `Nc1cc(C(Cl)=C(Cl)Cl)c(S(N)(=O)=O)cc1S(N)(=O)=O`, for which the Potency result in assay [1], in assay [5], in assay [6] and in assay [8] was “inactive” each time. Besides, the result in assay [2], in assay [3], in [4] and in assay [7] was inactive.

Take `CC(C)[C@H](N)C(=O)OCCOCn1cnc2c(=O)[nH]c(N)nc21`: the Potency entry in assay [1], in assay [5], in assay [6] and in assay [8] was “inactive” in each case. In addition, the result in assay [2], in [3], in assay [4], in [7] and in [9] was inactive.

With `COCCOC(=O)CC#N`, the Potency entry in assay [1] and in [6] was “inactive” throughout. The outcome in [2], in assay [3], in assay [4] and in assay [7] was inactive.

In the case of `CCN(CC)S(=O)(=O)c1ccc(C(=O)O)cc1`, the Potency result in assay [1], in assay [5], in [6] and in assay [8] was “inactive” each time. Besides, the outcome in assay [2], in [3], in assay [4], in assay [7] and in [9] was inactive.

As for `O=C(O)c1ccccc1S`, the Potency result in [1], in assay [5], in assay [6] and in [8] was “inactive” throughout. Further, the outcome in assay [2], in [3], in [4], in [7] and in [9] was inactive.

Consider `OCc1ccccn1`, for which the Potency result in [1], in assay [5], in assay [6] and in assay [8] was “inactive” each time. Moreover, the outcome in [2], in [3], in assay [4], in [7] and in assay [9] was inactive.

As to `CCc1cc(S(=O)(=O)O)c2cc(C(C)C)cccc1-2`, the Potency entry in assay [1] and in assay [6] was “inactive” each time. Moreover, the outcome in assay [2], in [3], in assay [4], in [7] and in assay [9] was inactive. In addition, the PLD induction in assay [5] was -3.58% [at 7.66 µM].

Take `CC(=O)OC(C)(C)C`: the Potency result in [1], in assay [6] and in assay [8] was “inactive” throughout. Further, the outcome in assay [2], in assay [3], in [4], in assay [7] and in [9] was inactive.

`c1ccc2cnncc2c1`: the Potency entry in [1], in assay [6] and in [8] was “inactive” throughout. Further, the outcome in assay [2], in assay [3], in [4], in assay [7] and in assay [9] was inactive.

As for `COc1nc(C)nc(N)n1`, the Potency result in assay [1], in [6] and in [8] was “inactive” each time. The result in assay [2], in assay [3], in [4], in assay [7] and in assay [9] was inactive.
